From PubChem BioAssay AID743126 (The Scripps Research Institute Molecular Screening Center, 2013)
The campaign covered roughly 370,000 compounds. About 2,100 (0.57%) were called active.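 Rule for the calls: active = inhibition above mean plus 3 SD of compounds lying within the high and low control bounds (cut at about 19% in these data); inactive = the rest.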 This excerpt belongs to a sample that is enriched for actives.

Target: Group 3 secretory phospholipase A2 (Homo sapiens) (UniProt Q9NZ20)
Experiment: human group III sPLA2 inhibitors, primary screen, biochemical, QFRET, BODIPY PC-A2 liposome substrate (AID 743126);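 note: 0% = median of test compound wells and 100% = no enzyme DMSO wells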
Conditions: QFRET BODIPY PC-A2 liposome hydrolysis, fluorescence; at 12.2 µM; hits give high values

Chain of Group 3 secretory phospholipase A2 (Homo sapiens) (Q9NZ20 whole entry, looked up): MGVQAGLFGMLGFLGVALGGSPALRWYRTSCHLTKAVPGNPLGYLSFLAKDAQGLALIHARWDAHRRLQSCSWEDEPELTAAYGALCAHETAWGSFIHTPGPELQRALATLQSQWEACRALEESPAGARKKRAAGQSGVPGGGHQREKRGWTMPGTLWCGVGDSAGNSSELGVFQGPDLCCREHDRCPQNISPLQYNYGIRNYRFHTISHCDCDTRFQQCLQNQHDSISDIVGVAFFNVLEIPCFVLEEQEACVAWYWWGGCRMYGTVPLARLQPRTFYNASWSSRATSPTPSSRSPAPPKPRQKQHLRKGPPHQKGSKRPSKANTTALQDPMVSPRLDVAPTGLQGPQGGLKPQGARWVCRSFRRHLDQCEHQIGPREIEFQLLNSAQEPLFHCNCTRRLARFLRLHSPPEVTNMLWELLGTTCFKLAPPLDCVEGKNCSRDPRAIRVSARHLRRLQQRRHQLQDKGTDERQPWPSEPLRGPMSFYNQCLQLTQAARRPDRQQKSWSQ

Structure (SMILES)	inhibition
C[C@@]1([C@@H](NP(=O)(c2ccccc2)c2ccccc2)c2ccccc2)C[C@H]1CCO	-0.39% (inactive)
O=C(COC(=O)c1ccccc1)Nc1ccc(Cl)cc1C(=O)c1ccccc1	21.3% (active)
C[C@]12CC[C@H](O)CC1=C([N+](=O)[O-])CC1C2CC[C@@]2(C)C1CC[C@@H]2O (stereo not given in full)	-3.04% (inactive)
O=C(CCNS(=O)(=O)c1ccccc1)Nc1ccc(Cl)cc1C(=O)c1ccccc1	-26.4% (inactive)
CNC(=O)O/N=C(\N)Cc1csc2ccc(Cl)cc12	-5.86% (inactive)
CN1CCN(C(=S)SCC(=O)Nc2ccc(Cl)cc2C(=O)c2ccccc2)CC1	-21.3% (inactive)
C[C@]12CCC3C(CC[C@H]4C[C@@H](O)CC[C@]34C)C1CC[C@@H]2O (stereo not given in full)	21.1% (active)
C[C@]12CCC3C(CC[C@H]4[C@H](O)[C@H](O)CC[C@]34C)C1CC[C@@H]2O (stereo not given in full)	11.6% (inactive)
CC1=CC(=Cc2sc3ccccc3[n+]2C)C=C(C)O1	5.85% (inactive)
COc1ccc(C(=O)C2CN(C)CC2C(=O)c2ccc(OC)cc2)cc1 (stereo not given)	-10.5% (inactive)
